# According to the supplement of paper PMC8728848:
# The entries come from a sample that favours the strongest signals as a whole.
# B1: AAL (Aleuria aurantia) (protein)
# chain: MPTEFLYTSKIAAISWAATGGRQQRVYFQDLNGKIREAQRGGDNPWTGGSSQNVIGEAKLFSPLAAVTWKSAQGIQIRVYCVNKDNILSEFVYDGSKWITGQLGSVGVKVGSNSKLAALQWGGSESAPPNIRVYYQKSNGSGSSIHEYVWSGKWTAGASFGSTVPGTGIGATAIGPGRLRIYYQATDNKIREHCWDSNSWYVGGFSASASAGVSIAAISWGSTPQIRVYWQKGREELYEAAYGGSWNTPGQIKDASRPTPSLPDTFIAANSSGNIDISVFFQASGVSLQQWQWISGKGWSIGAVVPTGTPAGW
# Tests used:
# Test in all cases: glycan array binding signal (z-score within array); higher = stronger binding
# Conditions in all cases: glycan notation: IUPAC condensed, linker removed; mutation: N224Q
# [1] = molecular target: Gal(b1-4)GlcNAc(b1-3)Gal(b1-4)GlcNAc(b1-3)Gal(b1-4)GlcNAc(b1-3)Gal(b1-4)GlcNAc(b1-2)[Gal(b1-4)GlcNAc(b1-3)Gal(b1-4)GlcNAc(b1-3)Gal(b1-4)GlcNAc(b1-3)Gal(b1-4)GlcNAc(b1-6)]Man(a1-6)[Gal(b1-4)GlcNAc(b1-3)Gal(b1-4)GlcNAc(b1-3)Gal(b1-4)GlcNAc(b1-3)Gal(b1-4)GlcNAc(b1-2)Man(a1-3)]Man(b1-4)GlcNAc(b1-4)[Fuc(a1-6)]GlcNAc
# Outline: (§1)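 Columns mapping to the same glycan were averaged after glycan names were converted to IUPAC-condensed notation. The data come from 3228 arrays in the Consortium for Functional Glycomics database, limited to those with an available protein sequence. Binding is reported as a within-array Z-score averaged across arrays of one protein sequence and across linkers.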
# Gal3S(b1-4)Glc = molecular target: Gal3S(b1-4)Glc
# Outline: as §1
# [2] = molecular target: GlcNAc(a1-4)Gal(b1-4)GlcNAc(b1-3)Gal(b1-4)Glc
# Outline: as §1
# [3] = molecular target: GlcNAc(b1-3)Gal(b1-4)GlcNAc(b1-3)Gal(b1-4)GlcNAc(b1-2)Man(a1-3)[GlcNAc(b1-3)Gal(b1-4)GlcNAc(b1-3)Gal(b1-4)GlcNAc(b1-2)Man(a1-6)]Man(b1-4)GlcNAc(b1-4)[Fuc(a1-6)]GlcNAc
# Outline: as §1
# [4] = molecular target: GlcNAc(b1-3)Gal(b1-4)GlcNAc(b1-3)Gal(b1-4)GlcNAc(b1-3)Gal(b1-4)GlcNAc(b1-2)[GlcNAc(b1-3)Gal(b1-4)GlcNAc(b1-3)Gal(b1-4)GlcNAc(b1-3)Gal(b1-4)GlcNAc(b1-6)]Man(a1-6)[GlcNAc(b1-3)Gal(b1-4)GlcNAc(b1-3)Gal(b1-4)GlcNAc(b1-3)Gal(b1-4)GlcNAc(b1-2)Man(a1-3)]Man(b1-4)GlcNAc(b1-4)[Fuc(a1-6)]GlcNAc
# Outline: as §1
# [5] = molecular target: GlcNAc(b1-3)Gal(b1-4)GlcNAc(b1-3)Gal(b1-4)GlcNAc(b1-3)Gal(b1-4)GlcNAc(b1-3)Gal(b1-4)GlcNAc(b1-2)Man(a1-3)[GlcNAc(b1-3)Gal(b1-4)GlcNAc(b1-3)Gal(b1-4)GlcNAc(b1-3)Gal(b1-4)GlcNAc(b1-3)Gal(b1-4)GlcNAc(b1-2)Man(a1-6)]Man(b1-4)GlcNAc(b1-4)[Fuc(a1-6)]GlcNAc
# Outline: as §1
# [6] = molecular target: GlcNAc(b1-3)[GlcNAc(b1-6)]Gal(b1-4)GlcNAc
# Outline: as §1
# GlcNAc(b1-6)GalNAc = molecular target: GlcNAc(b1-6)GalNAc
# Outline: as §1
# [7] = molecular target: Man(a1-2)Man(a1-3)[Man(a1-2)Man(a1-6)]Man(a1-6)[Man(a1-2)Man(a1-2)Man(a1-3)]Man(b1-4)GlcNAc(b1-4)GlcNAc
# Outline: as §1
# [8] = molecular target: Neu5Ac(a2-3)Gal(b1-3)GlcNAc(b1-2)Man
# Outline: as §1
# [9] = molecular target: Neu5Ac(a2-3)Gal(b1-4)GlcNAc(b1-2)[Neu5Ac(a2-3)Gal(b1-4)GlcNAc(b1-4)]Man(a1-3)[GlcNAc(b1-4)][Neu5Ac(a2-3)Gal(b1-4)GlcNAc(b1-2)[Neu5Ac(a2-3)Gal(b1-4)GlcNAc(b1-6)]Man(a1-6)]Man(b1-4)GlcNAc(b1-4)GlcNAc
# Outline: as §1
# [10] = molecular target: Neu5Ac(a2-3)Gal(b1-4)GlcNAc(b1-3)Gal(b1-4)[Fuc(a1-3)]GlcNAc
# Outline: as §1
# [11] = molecular target: Neu5Ac(a2-3)Gal(b1-4)[Fuc(a1-3)]GlcNAc
# Outline: as §1
# [12] = molecular target: Neu5Ac(a2-3)Gal(b1-4)[Fuc(a1-3)]GlcNAc(b1-2)Man
# Outline: as §1
# Neu5Ac(a2-6)Gal = molecular target: Neu5Ac(a2-6)Gal
# Outline: as §1
# [13] = molecular target: Neu5Ac(a2-6)Gal(b1-4)GlcNAc(b1-2)[Neu5Ac(a2-6)Gal(b1-4)GlcNAc(b1-6)]Man(a1-6)[Neu5Ac(a2-6)Gal(b1-4)GlcNAc(b1-2)Man(a1-3)][GlcNAc(b1-4)]Man(b1-4)GlcNAc(b1-4)GlcNAc
# Outline: as §1
# [14] = molecular target: Neu5Ac(a2-6)Gal(b1-4)GlcNAc(b1-3)Gal(b1-3)GlcNAc
# Outline: as §1
# [15] = molecular target: Neu5Ac(a2-6)GalNAc(b1-4)GlcNAc
# Outline: as §1
# [16] = molecular target: Neu5Ac(a2-6)GlcNAc(b1-4)GlcNAc
# Outline: as §1
# [17] = molecular target: Neu5Gc(a2-3)Gal(b1-4)[Fuc(a1-3)]GlcNAc
# Outline: as §1
binder,measurement,setting,value
B1,glycan array binding signal (z-score),[1],-0.229
same,glycan array binding signal (z-score),Gal3S(b1-4)Glc,-0.321
same,glycan array binding signal (z-score),[2],-0.318
same,glycan array binding signal (z-score),[3],2.92
same,glycan array binding signal (z-score),[4],-0.085
same,glycan array binding signal (z-score),[5],1.97
same,glycan array binding signal (z-score),[6],-0.322
same,glycan array binding signal (z-score),GlcNAc(b1-6)GalNAc,-0.325
same,glycan array binding signal (z-score),[7],-0.312
same,glycan array binding signal (z-score),[8],-0.311
same,glycan array binding signal (z-score),[9],-0.327
same,glycan array binding signal (z-score),[10],-0.32
same,glycan array binding signal (z-score),[11],0.758
same,glycan array binding signal (z-score),[12],0.186
same,glycan array binding signal (z-score),Neu5Ac(a2-6)Gal,-0.314
same,glycan array binding signal (z-score),[13],-0.303
same,glycan array binding signal (z-score),[14],-0.324
same,glycan array binding signal (z-score),[15],-0.323
same,glycan array binding signal (z-score),[16],-0.327
same,glycan array binding signal (z-score),[17],0.052
